ChEMBL document CHEMBL1201862, “PubChem BioAssay data set” (2004)
Values joined by “and” are separate entries in the source; they are usually repeats but may differ in a detail not shown here. Identical values can stand only once.

assay: A High Throughput Confirmatory Assay used to Identify Novel Compounds that Inhibit Mycobacterium Tuberculosis in the absence of Glycerol using Purified and Synthesized Compounds (8).; format: functional; call rule not given here

Question: With `O=C(NCCc1ccc(Cl)cc1)c1ccc(CNc2c(N3CCOCC3)c(=O)c2=O)cc1` as the molecule, how does the IC90 read?
Answer: > 100 µM (active)

Question: With `O=C(c1ccc(CNc2c(N3CCOCC3)c(=O)c2=O)cc1)N1CCN(c2ccccc2)CC1` as the molecule, how does the IC90 read?
Answer: > 53.1 µM (active)

Question: Which IC90 does the source give for `O=C(c1ccc(CNc2c(N3CCCC3)c(=O)c2=O)cc1)N1CCN(c2ccccc2)CC1` here?
Answer: > 100 µM (active)

Question: With `CC1CC(C)CN(C(=O)C2CCC(CNc3c(N4CCCCC4)c(=O)c3=O)CC2)C1` (stereo not drawn) as the molecule, how does the IC90 read?
Answer: > 75 µM (active) and > 100 µM (active)

Question: For `O=C(c1ccc(CNc2c(N3CCCC3)c(=O)c2=O)cc1)N1CCc2ccccc2C1`, which IC90 is on record?
Answer: > 100 µM (active)

Question: For `CC1CCCN(C(=O)C2CCC(CNc3c(N4CCCCC4)c(=O)c3=O)CC2)C1` (stereo not drawn), which IC90 is on record?
Answer: > 100 µM (active)

Question: Which IC90 does the source give for `O=C(NCCc1ccc(Cl)cc1)C1CCC(CNc2c(N3CCCCC3)c(=O)c2=O)CC1` (stereo not drawn) here?
Answer: > 83.3 µM (active)

Question: For `COc1ccc(N2CCN(C(=O)c3ccc(CNc4c(N5CCOCC5)c(=O)c4=O)cc3)CC2)cc1`, which IC90 is on record?
Answer: > 100 µM (active)

Question: With `CC(C)CCNC(=O)CSc1nc2c(c(=O)[nH]1)CCCCC2` as the molecule, how does the IC90 read?
Answer: > 100 µM (active)

Question: With `CC1CCN(C(=O)c2ccc(CNc3c(N4CCCC4)c(=O)c3=O)cc2)CC1` as the molecule, how does the IC90 read?
Answer: > 100 µM (active)

Question: For `O=C(C1CCC(CNc2c(N3CCCCC3)c(=O)c2=O)CC1)N1CCCCC1` (stereo not drawn), which IC90 is on record?
Answer: > 83.3 µM (active)

Question: Which IC90 does the source give for `CC(C)OC(=O)CSc1ncnc2c1cnn2-c1ccccc1` here?
Answer: > 100 µM (active)

Question: Which IC90 does the source give for `CCOC(=O)N1CCC(/N=c2\c(O)c(O)\c2=N/c2cccc(CC)c2)CC1` here?
Answer: > 59.3 µM (active)
